Source: PubChem BioAssay (several laboratories)
A selection: hits, their analogues and other compounds. The true share with any hit is near 3.3%.
eIF4E-4G inh: eIF4E–eIF4G protein interaction inhibitors, primary screen, biochemical, uHTS, TR-FRET, eIF4GI fragment. Eukaryotic translation initiation factor 4E (Mus musculus) + Eukaryotic translation …. TR-FRET eIF4E-eIF4GI(517-606) binding, 2 h. 0.37% of 220,000 active. AID 782, 2007. inhibition, % at 21.7 µM;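 also: 0% = full FRET control wells and 100% = background wells lacking eIF4GI fragment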
Target sequence (P63073 whole entry, looked up, the tested form may be a part): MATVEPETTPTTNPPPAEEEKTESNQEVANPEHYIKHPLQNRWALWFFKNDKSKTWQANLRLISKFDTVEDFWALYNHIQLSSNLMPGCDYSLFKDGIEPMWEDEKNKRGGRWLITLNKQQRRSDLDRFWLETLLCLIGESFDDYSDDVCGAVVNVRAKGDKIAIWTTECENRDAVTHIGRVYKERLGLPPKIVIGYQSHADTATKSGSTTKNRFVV
Target sequence (Q04637 whole entry, looked up, the tested form may be a part): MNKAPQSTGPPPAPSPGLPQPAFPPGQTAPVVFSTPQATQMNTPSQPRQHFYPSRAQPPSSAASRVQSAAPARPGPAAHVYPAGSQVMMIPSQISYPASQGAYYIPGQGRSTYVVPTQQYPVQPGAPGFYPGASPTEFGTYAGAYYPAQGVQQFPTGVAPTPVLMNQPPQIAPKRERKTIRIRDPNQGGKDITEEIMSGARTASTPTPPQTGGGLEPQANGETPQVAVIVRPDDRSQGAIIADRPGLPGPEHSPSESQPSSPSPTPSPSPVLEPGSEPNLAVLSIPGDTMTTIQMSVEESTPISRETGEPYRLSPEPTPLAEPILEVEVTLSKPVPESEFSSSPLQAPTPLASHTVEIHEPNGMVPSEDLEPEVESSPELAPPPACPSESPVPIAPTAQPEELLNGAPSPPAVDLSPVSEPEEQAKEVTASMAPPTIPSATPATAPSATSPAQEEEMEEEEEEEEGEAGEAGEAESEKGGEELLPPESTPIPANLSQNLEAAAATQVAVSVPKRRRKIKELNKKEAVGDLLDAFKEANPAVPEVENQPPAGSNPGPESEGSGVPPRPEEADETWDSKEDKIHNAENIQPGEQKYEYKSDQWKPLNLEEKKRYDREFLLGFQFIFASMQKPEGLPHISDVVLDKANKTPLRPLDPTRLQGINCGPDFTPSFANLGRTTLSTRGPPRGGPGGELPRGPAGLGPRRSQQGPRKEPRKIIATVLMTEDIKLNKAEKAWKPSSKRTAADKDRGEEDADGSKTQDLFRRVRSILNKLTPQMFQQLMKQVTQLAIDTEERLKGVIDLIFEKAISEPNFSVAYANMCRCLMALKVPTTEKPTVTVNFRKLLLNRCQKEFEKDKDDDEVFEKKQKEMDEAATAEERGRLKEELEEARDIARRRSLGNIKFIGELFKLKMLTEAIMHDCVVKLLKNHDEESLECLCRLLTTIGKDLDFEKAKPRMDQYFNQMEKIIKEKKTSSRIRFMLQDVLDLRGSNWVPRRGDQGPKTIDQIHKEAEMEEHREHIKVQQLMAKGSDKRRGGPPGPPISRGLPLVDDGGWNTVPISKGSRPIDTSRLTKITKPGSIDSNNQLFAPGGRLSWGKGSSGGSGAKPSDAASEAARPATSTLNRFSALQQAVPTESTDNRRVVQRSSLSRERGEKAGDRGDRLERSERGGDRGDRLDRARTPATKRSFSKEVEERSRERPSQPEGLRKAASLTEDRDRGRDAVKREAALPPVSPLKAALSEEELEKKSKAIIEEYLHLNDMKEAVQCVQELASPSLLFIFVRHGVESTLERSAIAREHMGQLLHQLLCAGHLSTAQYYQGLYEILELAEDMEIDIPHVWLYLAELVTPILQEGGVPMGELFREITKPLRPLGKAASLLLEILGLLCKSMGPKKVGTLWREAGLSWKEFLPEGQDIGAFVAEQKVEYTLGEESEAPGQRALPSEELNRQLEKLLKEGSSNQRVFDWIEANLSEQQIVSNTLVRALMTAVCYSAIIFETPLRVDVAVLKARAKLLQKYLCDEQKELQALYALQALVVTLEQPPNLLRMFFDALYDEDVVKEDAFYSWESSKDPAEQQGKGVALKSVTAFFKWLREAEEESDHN
Mcl1 Bid PPI: Mcl-1/Bid binding inhibitors, primary screen, biochemical, TR-FRET, 1536-well; Induced myeloid leukemia cell differentiation protein Mcl-1 (Homo sapiens), Q07820; TR-FRET Mcl-1/Bid-Dy647 peptide binding; inhibition, % at 21.7 µM; 0.97% of 220,000 active;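 active = compounds that cut the binding signal by more than half at the single screening dose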;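 also: His-tagged Mcl-1 with europium anti-His antibody binding Bid BH3 peptide; 0% = Mcl-1 plus peptide wells and 100% = peptide-only wells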
Mcl1-Noxa inh: Mcl-1/Noxa binding inhibitors, primary screen, biochemical, TR-FRET, 1536-well; TR-FRET Mcl-1/Noxa peptide binding, 2 h; Induced myeloid leukemia cell differentiation protein Mcl-1 (Homo sapiens), Q07820; inhibition, % at 21.7 µM; 1.5% of 220,000 active;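 active = compounds that cut the protein-peptide binding signal by more than 50% relative to plate controls in a single-dose test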;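 also: His-tagged Mcl-1 with rhodamine Noxa BH3 peptide and terbium anti-His antibody; 0% = Mcl-1 plus Noxa peptide wells and 100% = peptide-only wells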
Bim-Mcl-1: inhibitors of Bim peptide binding to Mcl-1, primary screen, biochemical, bead-based flow cytometry, multiplex | Induced myeloid leukemia cell differentiation protein Mcl-1 (Homo sapiens), Q07820 | 0.1% of 190,000 active | AID 1009, 2008 | Bim peptide-Mcl-1 binding | inhibition, % at 10 µM; in the data active = inhibition above about 40%;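 also: 0% = no compound tracer wells and 100% = peptide blocker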
NCF1 inh: p47phox/p22phox peptide binding inhibitors, primary screen, biochemical, uHTS, NADPH oxidase regulatory subunit | fluorescence polarization, 2 h | 0.53% of 220,000 active | inhibition, % at 24.7 µM | Neutrophil cytosol factor 1 (Homo sapiens), P14598;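 also: 0% = p47phox with labelled peptide and 100% = labelled peptide alone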
14-3-3 Bad inh: inhibitors of 14-3-3 zeta/Bad binding, primary screen, biochemical, TR-FRET, bovine 14-3-3 zeta. 14-3-3 protein zeta/delta (Bos taurus), P63103. TR-FRET 14-3-3zeta/Dy647-pBad peptide displacement, 1 h. inhibition, % at 21.7 µM. 0.71% of 220,000 active. AID 781, 2007;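 active = inhibition above about 70%, limit read from the data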;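 also: 0% = full 14-3-3 plus peptide FRET controls and 100% = background without 14-3-3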
Starred values were filed as active, the others as inactive; · = not tested or not shown; [ ] = another dose, or the depositor's remark.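 The calls were made as follows, unless noted: active = inhibition above about 30% (limit read from the data); inactive = the rest.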

SMILES	eIF4E-4G inh	Mcl1 Bid PPI	Mcl1-Noxa inh	Bim-Mcl-1	NCF1 inh	14-3-3 Bad inh
CCc1cccc(C)c1NC(=O)CO/N=C(\N)CC(=O)NC1CCCCC1	-5	-17	4	-1	-17	-4
Cc1ccc([N+](=O)[O-])cc1NC(=O)Nc1cccc(F)c1	3	-8	7	·	-15	2
Cc1cccc(/C=C/C(=O)c2ccc(NC3=NCCCS3)cc2)c1	3	27	88*	-4	-2	1
Cc1cccc(NC(=O)CN2C(=O)N/C(=C/c3ccc(C)o3)C2=O)c1	-2	0	85*	6	-78	-1
CCc1ccc(NC(=O)C(=O)NCc2ccccn2)cc1	0	-17	-18	-1	-63	-8
CC(=O)N1CCc2[nH]c3ccccc3c2C1	4	-77	7	-5	-12	-19
Cc1ccc(C(=O)NC(=S)Nc2ccc(NC(=O)c3cccs3)cc2)cc1[N+](=O)[O-]	10	52*	42	-6	-38	15
CN(C)c1ccc(/C=C2/SC(=O)N(CCN=C3NS(=O)(=O)c4ccccc43)C2=O)cc1	5	34	52*	78*	8	1
COc1ccc(OC)c(NC(=O)COC(=O)c2c3c(nc4ccccc24)CCCC3)c1	-4	-3	9	-2	-5	-2
CC(=O)Nc1ccc(S(=O)(=O)Nc2nc3ccccc3nc2Nc2ccc(N)cc2)cc1	-4	-145	58*	·	-2	0
COc1cc(OC)c(OC)cc1CN1CCc2ccccc2C1	0	55*	8	6	-1	23
Cc1oc(-c2ccc(Cl)cc2)cc1-c1nn2c(-c3ccoc3C)nnc2s1	4	55*	89*	0	-48	3
Brc1c(NC2=NCCN2)ccc2nccnc12	3	2	59*	0	-2	0
O=C1OC(c2ccccc2)=C/C1=C/N1CCCCC1	13	86*	14	0	-24	-11
O=C(NCC1CCCO1)c1ccc2c(=O)n(CC3CCCO3)c(SCC(=O)N3CCCC3)nc2c1 (centres undefined)	4	2	16	-2	-6	-11
COc1cccc2c(=S)c(CCC(C)=O)c(C)[nH]c12	2	9	100*	-3	3	6
NS(=O)(=O)c1ccc(N=Nc2ccc(=O)[nH]c2O)cc1	37*	-41	63*	·	4	73*
COCCn1c(-c2ccc(Br)cc2)nc2oc3cc(OC)ccc3c(=O)c2c1=O	12	35	13	·	-4	19
CCCCC(Sc1nc(N)c(NC(=O)c2ccc(OC)cc2)c(=O)[nH]1)C(=O)O (centres undefined)	1	-29	0	0	0	-11
O=C(O)c1cccc2cccnc12	4	0	1	-5	-10	-1
O=C1Nc2ccc(S(=O)(=O)N3CCCC3)c3cccc1c23	-5	-11	7	-3	-1	-2
O=C(ONc1ccc(N=NC(=O)c2ccccc2O)cc1)c1ccccc1	4	88*	84*	0	31*	11
O=C(CSc1nncs1)Nc1ccc2c(c1)OCO2	1	-37	7	-1	-8	1
C/C(=N/NC(=O)c1ccc2c(c1)OCO2)c1ccc(NC(=O)C(F)(F)F)cc1	6	31	-58	0	34*	86*
CCC(CC)NC(=O)COC(=O)c1cc(Br)ccc1Cl	7	97*	0	3	-9	-2
SMILES	eIF4E-4G inh	Mcl1 Bid PPI	Mcl1-Noxa inh	Bim-Mcl-1	NCF1 inh	14-3-3 Bad inh
O=C(Cc1ccccn1)Nc1ccccc1	8	16	24	-2	-8	73*[fluorescence artefact?]
COc1cnn(-c2ccc(C)cc2)c(=O)c1SCc1ccccc1	2	-27	-148	-5	-3	11
O=C(Nc1cc(C(F)(F)F)ccc1N1CCOCC1)c1cccc(F)c1	2	-13	-10	-1	-9	-3
Brc1ccc(C2=Nc3cccc4cccc(c34)N2)o1	11	-34	55*	0	-2	-13
C1CN(CC2CCN(c3nc4nonc4nc3N3CCSCC3)CC2)CCO1	-2	-12	3	0	34*	-16
Cc1[nH]n(-c2ncc(-c3ccc(Cl)cc3)s2)c(=O)c1C(c1ccc(Cl)cc1)C(C#N)C#N (centres undefined)	3	51*	92*	1	-28	-23
CSc1sc(C(=O)N2CCCCC2)c(-c2cccs2)c1C#N	-2	-8	10	·	3	-5
O=[N+]([O-])c1ccc2[nH]c(O)c(N=NC(=S)Nc3cccnc3)c2c1	-13	26	100*	·	-1	33
CCCC(c1nnnn1Cc1ccc(OC)cc1)N1CCC(C(N)=O)CC1 (centres undefined)	1	-3	13	1	-20	75*
O=C(CCCN1C(=O)c2ccccc2C1=O)Nc1ccccc1	-2	78*	-17	·	4	3
N=c1c2c3c(sc2ncn1Nc1ccccc1)CCC3	-7	-10	-2	·	7	2
CC(C)OP(=O)(OC(C)C)/C(C=O)=N\Nc1ccc([N+](=O)[O-])cc1	-1	-25	12	·	3	-1
Cc1nc(-c2ccccc2)sc1C1(C)CC(c2ccc(OC(F)(F)F)cc2)=NO1 (centres undefined)	-1	-21	-11	·	-13	0
CCOc1ccc(Nc2ncnc3c2cnn3-c2ccccc2)cc1	3	-3	-6	0	-15	6
Cc1ccc2[nH]c(=O)c(-c3nc4cc(C)ccn4c3NCc3ccco3)cc2c1	-8	80*	60*	0	3	63
Cc1ccnc(-n2c(C)cc(/C=N/NC(=O)COc3cccc4cccnc34)c2C)c1	0	-43	3	·	-17	2
O=C(O)CC/C(=C\c1ccc(Cl)c([N+](=O)[O-])c1)c1nc2ccccc2s1	17	5	14	-2	-26	-3
COc1ccc(-c2ncnc(C(F)(F)F)c2-c2csc(C)n2)c(O)c1	-3	-33	-23	·	-11	2
NC(=O)C1CCN(C2=C(NS(=O)(=O)c3ccccc3)C(=O)c3ccccc3C2=O)CC1	-3	-19	-1	·	0	2
